Measured values from PubChem BioAssay (EPA / NIEHS).
Where “and” joins values, the source holds several entries; their conditions need not be identical. Equal entries are not always repeated. Results filed as inconclusive are left out. Some structures have more than one record in an assay (separate samples or runs), and their calls can disagree. Calls of active or inactive are those of the source. Rule for the calls: active = hit-call score of the fitted dose curve at least 0.9, where 1 is the maximum; inconclusive = response in the unintended direction; inactive = score below 0.9.

Tests used:
[1] = ATG_M_06_XSP2: Attagene TRANS-FACTORIAL Multi-Species (XSP2) HepG2 Assay for M06 Transcription Factor (Internal Marker) (AID 2283811);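 note: internal background marker reporter mRNA measured by RT-PCR and capillary electrophoresis; hits are increases in signal above the DMSO baseline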
Summary of the method: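 HepG2 cells transiently transfected with GAL4-UAS multi-reporter constructs, dosed 24 h with 3 nM 6-alpha-fluorotestosterone plus 1.5 nM norgestrel present to stimulate androgen receptor. Reporter mRNA quantified by RT-PCR, 6-FAM labelling, HpaI digestion and capillary electrophoresis; gain-of-signal fitted versus DMSO baseline.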

[2] = target: Estrogen receptor beta (Homo sapiens) (UniProt Q92731); assay: ATG_hERb_XSP2: Attagene TRANS-FACTORIAL Multi-Species (XSP2) HepG2 Assay for human Estrogen Receptor (ERb) (AID 2283813);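 note: actives raise reporter mRNA above DMSO so AC50 reflects agonist induction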
Summary of the method: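 HepG2 cells transiently transfected with GAL4-UAS reporter units and chimeric human ERb-Gal4, 24 h exposure. Reporter mRNA quantified by RT-PCR with FAM labelling, HpaI digestion and capillary electrophoresis; gain of signal versus DMSO.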

[3] = target: GAL4 Transcription Factor (Internal Marker), GAL4 (gene 855828) (UniProt P04386); assay: ATG_GAL4_XSP2: Attagene TRANS-FACTORIAL Multi-Species (XSP2) HepG2 Assay for GAL4 Transcription Factor (Internal Marker) (AID 2283814);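 note: GAL4 reporter mRNA background control in MRTU transfected cells not a receptor target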
Summary of the method: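 HepG2 cells transiently transfected with GAL4-UAS reporter units, stimulated with 3 nM 6-alpha-fluorotestosterone plus 1.5 nM norgestrel, dosed 24 h. Reporter mRNA by RT-PCR/capillary electrophoresis; gain-of-signal fit versus DMSO, background control.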

[4] = target: zebrafish Estrogen Receptor (ER1), esr1 (gene 259252) (UniProt P57717); assay: ATG_zfER1_XSP2: Attagene TRANS-FACTORIAL Multi-Species (XSP2) HepG2 Assay for zebrafish Estrogen Receptor (ER1) (AID 2283816)
Summary of the method: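 HepG2 cells transiently transfected with a GAL4-UAS reporter and a chimeric zebrafish ER1-Gal4 construct, dosed 24 h. Reporter mRNA quantified by RT-PCR, labelling, HpaI digestion and capillary electrophoresis, relative to DMSO.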

[5] = test system: turtle Estrogen Receptor (ERa), gene 101933533; assay: ATG_trERa_XSP2: Attagene TRANS-FACTORIAL Multi-Species (XSP2) HepG2 Assay for turtle Estrogen Receptor (ERa) (AID 2283812);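 note: human HepG2 liver cells transiently expressing turtle ERa-Gal4 chimeric receptor; actives raise reporter signal above DMSO so AC50 reflects agonist activity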
Summary of the method: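 HepG2 cells transiently transfected with GAL4-UAS reporter units expressing turtle ERa-Gal4 chimera. Reporter mRNA measured after 24 h dosing by RT-PCR, fluorescent labelling and capillary electrophoresis; gain of signal fitted versus DMSO.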

[6] = test system: turtle Androgen Receptor (AR), gene 101947425; assay: ATG_trAR_XSP2: Attagene TRANS-FACTORIAL Multi-Species (XSP2) HepG2 Assay for turtle Androgen Receptor (AR) (AID 2283815);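 for AC50: potency for gain of reporter signal meaning activation above DMSO baseline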
Summary of the method: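 HepG2 cells transiently transfected with GAL4-UAS reporter units for chimeric NR-Gal4 receptors; 24 h dosing in presence of 3 nM 6-alpha-fluorotestosterone and 1.5 nM norgestrel. Reporter mRNA by RT-PCR and capillary electrophoresis, gain of signal versus DMSO.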

[7] = test system: zebrafish Estrogen Receptor (ER2a), gene 317734; assay: ATG_zfER2a_XSP2: Attagene TRANS-FACTORIAL Multi-Species (XSP2) HepG2 Assay for zebrafish Estrogen Receptor (ER2a) (AID 2283818);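 note: hits raise reporter mRNA so AC50 reflects activation of zebrafish ER2a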
Summary of the method: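 HepG2 cells transiently transfected with GAL4-UAS reporter units and chimeric zebrafish ER2a-Gal4, exposed 24 h; medium contains 3 nM 6-alpha-fluorotestosterone and 1.5 nM norgestrel. Reporter mRNA quantified by RT-PCR, HpaI digestion, capillary electrophoresis; gain versus DMSO.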

[8] = target: chicken Estrogen Receptor (ERa), ESR1 (gene 396099) (UniProt P06212); assay: ATG_chERa_XSP2: Attagene TRANS-FACTORIAL Multi-Species (XSP2) HepG2 Assay for chicken Estrogen Receptor (ERa) (AID 2283817);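 note: actives raise reporter signal above DMSO so AC50 reflects ER activation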
Summary of the method: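 HepG2 cells transiently transfected with multiplexed GAL4-UAS reporter units expressing chimeric chicken ERa-Gal4; 24 h compound exposure. Reporter mRNA measured by RT-PCR with 6-FAM labelling, HpaI digestion and capillary electrophoresis; gain-of-signal fitted versus DMSO.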

[9] = target: zebrafish Thyroid Hormone Receptor beta (TRb), thrb (gene 30607) (UniProt Q9PVE4); assay: ATG_zfTRb_XSP1: Attagene TRANS-FACTORIAL Multi-Species (XSP1) HepG2 Assay for zebrafish Thyroid Hormone Receptor beta (TRb) (AID 2283809)
Summary of the method: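 HepG2 cells transiently transfected with multiplexed GAL4-UAS reporter units expressing chimeric zebrafish TRb–Gal4. Dosed 24 h with 3 nM 6-alpha-fluorotestosterone present; reporter mRNA measured by RT-PCR, HpaI digestion and capillary electrophoresis; gain of signal versus DMSO.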

[10] = ATG_XTT_Cytotoxicity_XSP1: Cytotoxicity Assessment in the Attagene TRANS-FACTORIAL Multi-Species (XSP1) HepG2 Assay (AID 2283810)
Summary of the method: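 XTT viability readout taken at 24 hours post-dosing in HepG2 liver cells co-treated with 3 nM 6-alpha-fluorotestosterone. Signal loss relative to DMSO controls reflects cytotoxicity.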

Chain of GAL4 Transcription Factor (Internal Marker), GAL4 (gene 855828) (P04386 whole entry, looked up, the tested form may be a part): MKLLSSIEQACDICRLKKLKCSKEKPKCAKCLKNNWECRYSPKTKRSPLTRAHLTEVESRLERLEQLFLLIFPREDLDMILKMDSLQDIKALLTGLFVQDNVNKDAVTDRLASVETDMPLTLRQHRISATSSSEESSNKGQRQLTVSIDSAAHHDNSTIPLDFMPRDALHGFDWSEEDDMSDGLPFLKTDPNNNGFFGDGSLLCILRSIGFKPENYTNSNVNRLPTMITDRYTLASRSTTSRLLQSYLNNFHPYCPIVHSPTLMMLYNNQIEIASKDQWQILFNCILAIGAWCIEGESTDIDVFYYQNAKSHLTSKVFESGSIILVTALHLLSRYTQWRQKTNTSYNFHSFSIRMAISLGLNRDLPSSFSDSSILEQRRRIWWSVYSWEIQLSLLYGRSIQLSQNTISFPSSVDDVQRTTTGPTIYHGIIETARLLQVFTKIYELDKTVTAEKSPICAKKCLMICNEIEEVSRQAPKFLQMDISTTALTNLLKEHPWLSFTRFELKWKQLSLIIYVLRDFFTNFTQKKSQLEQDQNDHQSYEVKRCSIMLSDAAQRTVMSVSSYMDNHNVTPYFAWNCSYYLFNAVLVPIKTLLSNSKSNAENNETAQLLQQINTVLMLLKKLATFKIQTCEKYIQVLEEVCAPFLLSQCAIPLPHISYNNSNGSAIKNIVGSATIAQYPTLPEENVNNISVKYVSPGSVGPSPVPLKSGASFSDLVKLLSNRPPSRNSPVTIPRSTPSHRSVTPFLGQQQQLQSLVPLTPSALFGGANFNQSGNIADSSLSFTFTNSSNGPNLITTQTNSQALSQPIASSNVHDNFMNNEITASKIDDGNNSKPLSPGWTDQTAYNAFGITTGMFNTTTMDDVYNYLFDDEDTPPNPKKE
Chain of zebrafish Estrogen Receptor (ER1), esr1 (gene 259252) (P57717 whole entry, looked up, the tested form may be a part): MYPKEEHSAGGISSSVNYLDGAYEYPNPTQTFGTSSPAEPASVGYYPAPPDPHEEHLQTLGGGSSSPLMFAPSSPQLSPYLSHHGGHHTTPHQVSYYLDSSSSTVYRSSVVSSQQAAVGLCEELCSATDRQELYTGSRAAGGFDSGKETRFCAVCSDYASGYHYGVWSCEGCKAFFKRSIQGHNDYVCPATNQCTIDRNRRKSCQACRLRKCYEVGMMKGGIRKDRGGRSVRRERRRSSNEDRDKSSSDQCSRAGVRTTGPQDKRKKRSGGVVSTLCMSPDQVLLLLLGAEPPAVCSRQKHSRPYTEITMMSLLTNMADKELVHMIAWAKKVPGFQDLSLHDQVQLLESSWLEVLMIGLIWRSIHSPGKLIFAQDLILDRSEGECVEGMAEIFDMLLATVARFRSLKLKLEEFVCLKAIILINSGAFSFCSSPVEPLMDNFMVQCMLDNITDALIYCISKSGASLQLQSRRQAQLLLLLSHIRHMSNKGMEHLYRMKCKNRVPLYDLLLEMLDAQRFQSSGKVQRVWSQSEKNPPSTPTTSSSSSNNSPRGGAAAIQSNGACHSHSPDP
Chain of chicken Estrogen Receptor (ERa), ESR1 (gene 396099) (P06212 whole entry, looked up, the tested form may be a part): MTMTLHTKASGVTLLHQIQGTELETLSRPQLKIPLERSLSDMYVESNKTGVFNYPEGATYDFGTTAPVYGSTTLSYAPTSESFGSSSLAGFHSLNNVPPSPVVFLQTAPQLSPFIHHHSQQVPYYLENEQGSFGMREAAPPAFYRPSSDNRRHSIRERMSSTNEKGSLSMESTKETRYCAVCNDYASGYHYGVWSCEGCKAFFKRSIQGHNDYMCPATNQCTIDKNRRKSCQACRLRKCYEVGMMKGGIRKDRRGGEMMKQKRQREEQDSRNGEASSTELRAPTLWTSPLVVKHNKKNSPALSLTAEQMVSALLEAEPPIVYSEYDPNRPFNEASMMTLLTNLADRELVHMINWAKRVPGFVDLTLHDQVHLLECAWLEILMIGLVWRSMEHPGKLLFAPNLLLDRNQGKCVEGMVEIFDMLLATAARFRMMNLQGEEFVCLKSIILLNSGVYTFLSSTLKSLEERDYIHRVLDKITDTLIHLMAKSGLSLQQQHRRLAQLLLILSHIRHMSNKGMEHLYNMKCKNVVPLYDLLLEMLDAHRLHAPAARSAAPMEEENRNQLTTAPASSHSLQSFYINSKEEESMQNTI
Chain of zebrafish Thyroid Hormone Receptor beta (TRb), thrb (gene 30607) (Q9PVE4 whole entry, looked up, the tested form may be a part): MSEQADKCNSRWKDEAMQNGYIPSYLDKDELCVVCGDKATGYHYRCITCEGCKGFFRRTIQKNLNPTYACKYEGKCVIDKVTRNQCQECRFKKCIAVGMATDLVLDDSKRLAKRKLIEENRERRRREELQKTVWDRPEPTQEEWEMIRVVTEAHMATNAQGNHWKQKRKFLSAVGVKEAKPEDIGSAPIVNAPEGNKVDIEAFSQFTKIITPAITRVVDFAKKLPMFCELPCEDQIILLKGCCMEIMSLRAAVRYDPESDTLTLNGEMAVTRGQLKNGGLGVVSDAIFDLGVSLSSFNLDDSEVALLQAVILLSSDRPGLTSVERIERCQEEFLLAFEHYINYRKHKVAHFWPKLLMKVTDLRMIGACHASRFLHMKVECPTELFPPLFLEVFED
Chain of Estrogen receptor beta (Homo sapiens) (Q92731 whole entry, looked up, the tested form may be a part): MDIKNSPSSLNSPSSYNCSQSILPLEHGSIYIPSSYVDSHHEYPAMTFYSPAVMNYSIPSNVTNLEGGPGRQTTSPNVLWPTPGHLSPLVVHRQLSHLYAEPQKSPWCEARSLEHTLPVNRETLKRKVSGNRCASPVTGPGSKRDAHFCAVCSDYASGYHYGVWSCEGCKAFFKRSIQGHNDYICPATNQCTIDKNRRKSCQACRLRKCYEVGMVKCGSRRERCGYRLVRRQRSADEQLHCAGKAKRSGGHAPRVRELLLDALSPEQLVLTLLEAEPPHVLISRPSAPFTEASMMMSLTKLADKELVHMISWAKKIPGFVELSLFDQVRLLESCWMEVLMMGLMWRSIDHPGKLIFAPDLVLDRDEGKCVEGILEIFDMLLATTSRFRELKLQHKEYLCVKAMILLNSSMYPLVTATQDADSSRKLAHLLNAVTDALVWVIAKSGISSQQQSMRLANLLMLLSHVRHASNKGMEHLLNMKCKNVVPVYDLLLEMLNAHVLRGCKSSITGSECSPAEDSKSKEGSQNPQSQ

## CCC(=C(c1ccc(O)cc1)c1ccc(OCCN(C)C)cc1)c1ccccc1
[1]
  outcome: inactive
[2]
  outcome: inactive
[3]
  outcome: inactive
[4]
  outcome: inactive

## O=C(O)Cc1cc(I)c(Oc2cc(I)c(O)c(I)c2)c(I)c1
[1]
  outcome: inactive
[5]
  outcome: inactive
[3]
  outcome: inactive
[6]
  outcome: inactive
[4]
  outcome: inactive
[7]
  outcome: inactive

## O=c1c(-c2ccc(O)cc2)coc2cc(O)ccc12
[1]
  outcome: inactive
[5]
  AC50: 994 nM (active) and 448 nM (active)
[6]
  AC50: 2320 nM (active)
  outcome: inactive
[4]
  AC50: 6.22 µM (active) and 2.67 µM (active)
[8]
  AC50: 1.49 µM (active) and 369 nM (active)
[7]
  AC50: 385 nM (active) and 164 nM (active)

## CCCOC(=O)c1ccc(O)cc1
[1]
  outcome: inactive
[5]
  AC50: 72.9 µM (active) and 726 nM (active)
[2]
  AC50: 31.9 µM (active) and 2.52 µM (active)
[3]
  outcome: inactive
[6]
  outcome: inactive
[4]
  AC50: 11.1 µM (active)
  outcome: inactive
[8]
  AC50: 27.8 µM (active) and 9.35 µM (active)
[7]
  AC50: 51 µM (active) and 3.49 µM (active)

## Oc1cc2ccccc2c2ccccc12
[5]
  outcome: inactive
[2]
  outcome: inactive
[3]
  outcome: inactive
[4]
  outcome: inactive
[7]
  outcome: inactive

## CCC(C)(C)C1CCC(O)CC1 (configuration not stated)
[9]
  outcome: inactive
[1]
  outcome: inactive
[5]
  outcome: inactive
[3]
  outcome: inactive
[4]
  outcome: inactive
[8]
  outcome: inactive
[7]
  outcome: inactive

## Cc1oc(-c2ccccc2)nc1CCOc1ccc(C[C@H](Nc2ccccc2C(=O)c2ccccc2)C(=O)O)cc1
[9]
  outcome: inactive
[10]
  outcome: inactive
[1]
  outcome: inactive
[5]
  outcome: inactive
[2]
  outcome: inactive

## CC[C@H](c1ccc(O)cc1)[C@@H](CC)c1ccc(O)cc1
[9]
  outcome: inactive
[10]
  outcome: inactive
[1]
  outcome: inactive
[5]
  AC50: 0.0546 nM (active)
[2]
  AC50: 0.147 nM (active)
[4]
  AC50: 0.000411 µM (active)
[8]
  AC50: 0.0247 nM (active)
[7]
  AC50: 0.124 nM (active)

## c1ccc2c(c1)ccc1ccccc12
[1]
  outcome: inactive
[5]
  outcome: inactive
[3]
  outcome: inactive
[8]
  outcome: inactive
[7]
  outcome: inactive

## C#C[C@]1(O)CC[C@H]2[C@@H]3CCC4=CC(=O)CC[C@@H]4[C@H]3CC[C@@]21C
[5]
  AC50: 122 nM (active)
[2]
  AC50: 2430 nM (active)
[6]
  AC50: 180000 nM (active)
[4]
  AC50: 1.65 µM (active)
[8]
  AC50: 76.6 nM (active)
[7]
  AC50: 83.4 nM (active)
